Our source for the log2 fold change values is the supplement of paper PMC10849652.

Of roughly 8,800 targets only a part is listed; those with a hit were picked by preference. About 0.5% of all pairs of compound and target were hits.

Chain of UniProt P11309 (P11309 whole entry, looked up): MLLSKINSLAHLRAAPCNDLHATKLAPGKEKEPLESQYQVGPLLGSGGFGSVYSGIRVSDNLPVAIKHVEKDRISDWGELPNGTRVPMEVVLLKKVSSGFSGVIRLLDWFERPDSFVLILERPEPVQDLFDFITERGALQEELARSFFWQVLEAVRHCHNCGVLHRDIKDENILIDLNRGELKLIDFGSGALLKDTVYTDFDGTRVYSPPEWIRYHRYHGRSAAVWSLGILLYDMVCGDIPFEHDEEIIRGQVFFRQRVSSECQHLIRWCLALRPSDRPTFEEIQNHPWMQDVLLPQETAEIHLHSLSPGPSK
Chain of UniProt Q99755 (Q99755 whole entry, looked up): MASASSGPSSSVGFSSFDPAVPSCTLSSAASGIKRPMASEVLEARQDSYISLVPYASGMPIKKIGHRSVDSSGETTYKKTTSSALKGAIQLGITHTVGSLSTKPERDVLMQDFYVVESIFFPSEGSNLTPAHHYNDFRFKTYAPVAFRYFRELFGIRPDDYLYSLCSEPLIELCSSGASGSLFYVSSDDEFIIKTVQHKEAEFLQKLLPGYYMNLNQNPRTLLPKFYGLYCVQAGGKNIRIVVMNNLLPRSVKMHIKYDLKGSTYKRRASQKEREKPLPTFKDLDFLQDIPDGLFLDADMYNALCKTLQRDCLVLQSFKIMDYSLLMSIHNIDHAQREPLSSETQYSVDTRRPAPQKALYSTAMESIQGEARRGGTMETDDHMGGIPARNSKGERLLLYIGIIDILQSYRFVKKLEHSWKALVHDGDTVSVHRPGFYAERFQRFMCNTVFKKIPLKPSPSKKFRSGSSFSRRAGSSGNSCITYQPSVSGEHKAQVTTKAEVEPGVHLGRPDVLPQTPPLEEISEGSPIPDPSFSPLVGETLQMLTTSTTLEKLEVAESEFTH
Chain of UniProt Q9UHX1 (Q9UHX1 whole entry, looked up): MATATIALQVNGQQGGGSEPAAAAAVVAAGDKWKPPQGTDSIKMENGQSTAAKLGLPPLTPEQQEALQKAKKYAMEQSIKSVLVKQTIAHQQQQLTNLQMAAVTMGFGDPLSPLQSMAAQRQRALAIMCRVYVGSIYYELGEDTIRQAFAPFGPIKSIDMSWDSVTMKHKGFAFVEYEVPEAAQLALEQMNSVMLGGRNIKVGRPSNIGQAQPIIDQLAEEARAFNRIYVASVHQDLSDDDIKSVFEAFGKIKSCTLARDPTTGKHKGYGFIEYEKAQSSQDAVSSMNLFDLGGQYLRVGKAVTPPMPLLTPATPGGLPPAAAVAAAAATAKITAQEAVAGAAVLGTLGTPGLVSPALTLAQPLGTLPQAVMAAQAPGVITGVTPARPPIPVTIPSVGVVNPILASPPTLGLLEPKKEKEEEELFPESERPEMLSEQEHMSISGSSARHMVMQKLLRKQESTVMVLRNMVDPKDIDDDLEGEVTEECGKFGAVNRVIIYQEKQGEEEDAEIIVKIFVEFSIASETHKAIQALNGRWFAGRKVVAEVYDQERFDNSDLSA
Chain of UniProt P45877 (P45877 whole entry, looked up): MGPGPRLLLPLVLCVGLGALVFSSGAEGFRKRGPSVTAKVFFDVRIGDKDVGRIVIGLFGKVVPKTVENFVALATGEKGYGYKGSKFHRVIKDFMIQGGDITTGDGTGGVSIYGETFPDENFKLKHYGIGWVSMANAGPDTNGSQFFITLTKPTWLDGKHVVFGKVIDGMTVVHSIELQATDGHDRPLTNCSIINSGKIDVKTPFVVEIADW
Chain of UniProt Q96LW4 (Q96LW4 whole entry, looked up): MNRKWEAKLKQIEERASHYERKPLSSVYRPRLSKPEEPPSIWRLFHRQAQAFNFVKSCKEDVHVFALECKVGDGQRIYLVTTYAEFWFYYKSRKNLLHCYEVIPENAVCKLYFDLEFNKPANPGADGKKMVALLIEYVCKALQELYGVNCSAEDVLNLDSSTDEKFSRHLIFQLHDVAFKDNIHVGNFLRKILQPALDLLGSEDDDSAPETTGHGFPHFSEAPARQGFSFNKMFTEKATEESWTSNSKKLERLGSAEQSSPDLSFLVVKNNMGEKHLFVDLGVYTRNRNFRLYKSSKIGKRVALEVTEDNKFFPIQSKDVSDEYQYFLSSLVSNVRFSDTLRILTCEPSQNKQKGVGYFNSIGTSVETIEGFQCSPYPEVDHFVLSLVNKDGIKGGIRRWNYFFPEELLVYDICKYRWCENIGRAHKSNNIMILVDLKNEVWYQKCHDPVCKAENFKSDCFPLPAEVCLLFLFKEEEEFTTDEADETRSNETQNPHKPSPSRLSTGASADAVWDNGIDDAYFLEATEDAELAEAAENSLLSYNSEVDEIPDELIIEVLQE
Chain of UniProt O94806 (O94806 whole entry, looked up): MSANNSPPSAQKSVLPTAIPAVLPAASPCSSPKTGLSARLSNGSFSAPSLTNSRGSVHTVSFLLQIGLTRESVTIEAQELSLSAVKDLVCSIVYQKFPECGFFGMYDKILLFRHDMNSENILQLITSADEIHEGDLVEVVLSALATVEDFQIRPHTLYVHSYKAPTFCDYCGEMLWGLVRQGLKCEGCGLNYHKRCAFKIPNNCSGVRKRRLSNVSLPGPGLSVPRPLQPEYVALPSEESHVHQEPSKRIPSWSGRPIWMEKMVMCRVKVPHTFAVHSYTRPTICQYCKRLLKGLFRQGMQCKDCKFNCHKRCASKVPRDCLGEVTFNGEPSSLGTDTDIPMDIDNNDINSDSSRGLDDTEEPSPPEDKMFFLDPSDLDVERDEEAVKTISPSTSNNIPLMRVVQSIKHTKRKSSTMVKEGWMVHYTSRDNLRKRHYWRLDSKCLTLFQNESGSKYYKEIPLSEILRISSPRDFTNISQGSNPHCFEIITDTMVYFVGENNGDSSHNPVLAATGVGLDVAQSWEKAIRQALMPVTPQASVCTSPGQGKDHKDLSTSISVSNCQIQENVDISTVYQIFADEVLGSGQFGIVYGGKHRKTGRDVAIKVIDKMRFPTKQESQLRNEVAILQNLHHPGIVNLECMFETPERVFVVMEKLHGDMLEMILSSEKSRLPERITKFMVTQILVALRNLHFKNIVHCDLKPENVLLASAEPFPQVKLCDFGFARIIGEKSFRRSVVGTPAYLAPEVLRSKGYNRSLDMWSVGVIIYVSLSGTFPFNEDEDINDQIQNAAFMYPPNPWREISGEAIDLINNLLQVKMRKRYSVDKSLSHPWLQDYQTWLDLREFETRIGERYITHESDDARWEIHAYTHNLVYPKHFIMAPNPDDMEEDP
Chain of UniProt O00329 (O00329 whole entry, looked up): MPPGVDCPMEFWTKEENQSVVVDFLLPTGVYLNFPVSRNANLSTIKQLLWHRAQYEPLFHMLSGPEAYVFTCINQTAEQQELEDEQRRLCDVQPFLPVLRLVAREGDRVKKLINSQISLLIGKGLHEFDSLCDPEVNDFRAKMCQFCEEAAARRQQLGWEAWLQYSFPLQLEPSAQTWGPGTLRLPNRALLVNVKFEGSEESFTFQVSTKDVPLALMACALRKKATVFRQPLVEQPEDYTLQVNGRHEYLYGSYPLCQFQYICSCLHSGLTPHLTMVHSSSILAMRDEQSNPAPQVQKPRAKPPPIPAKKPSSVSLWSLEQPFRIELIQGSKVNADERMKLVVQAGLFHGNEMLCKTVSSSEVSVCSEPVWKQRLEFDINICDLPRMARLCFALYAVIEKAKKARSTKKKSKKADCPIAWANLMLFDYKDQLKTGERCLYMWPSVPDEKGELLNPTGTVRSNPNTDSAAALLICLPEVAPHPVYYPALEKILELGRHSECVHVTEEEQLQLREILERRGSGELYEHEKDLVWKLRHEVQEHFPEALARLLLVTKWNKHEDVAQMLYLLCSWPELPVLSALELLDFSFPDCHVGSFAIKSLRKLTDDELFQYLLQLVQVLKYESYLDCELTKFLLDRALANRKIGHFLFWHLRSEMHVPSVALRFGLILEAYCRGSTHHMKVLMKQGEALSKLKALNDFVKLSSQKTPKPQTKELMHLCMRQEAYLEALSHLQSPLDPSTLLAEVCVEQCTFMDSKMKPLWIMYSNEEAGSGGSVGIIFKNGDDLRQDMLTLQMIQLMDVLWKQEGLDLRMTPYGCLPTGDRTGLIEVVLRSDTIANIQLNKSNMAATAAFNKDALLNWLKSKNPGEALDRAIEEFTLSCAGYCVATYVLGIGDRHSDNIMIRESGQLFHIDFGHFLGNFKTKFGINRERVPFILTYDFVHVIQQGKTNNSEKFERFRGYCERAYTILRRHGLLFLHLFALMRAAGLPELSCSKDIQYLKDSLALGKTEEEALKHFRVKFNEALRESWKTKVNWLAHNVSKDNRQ
Chain of UniProt Q9BRQ0 (Q9BRQ0 whole entry, looked up): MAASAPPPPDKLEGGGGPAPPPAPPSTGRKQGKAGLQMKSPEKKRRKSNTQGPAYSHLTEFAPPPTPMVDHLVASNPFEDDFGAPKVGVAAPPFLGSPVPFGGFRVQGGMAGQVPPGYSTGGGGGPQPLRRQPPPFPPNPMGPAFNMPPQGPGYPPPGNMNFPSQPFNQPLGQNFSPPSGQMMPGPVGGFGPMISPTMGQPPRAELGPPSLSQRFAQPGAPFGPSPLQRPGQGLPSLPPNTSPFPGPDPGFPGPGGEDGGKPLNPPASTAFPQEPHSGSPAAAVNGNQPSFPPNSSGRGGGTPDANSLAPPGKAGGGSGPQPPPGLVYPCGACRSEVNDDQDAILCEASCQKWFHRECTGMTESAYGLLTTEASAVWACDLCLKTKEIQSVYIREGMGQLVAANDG
Chain of UniProt Q15004 (Q15004 whole entry, looked up): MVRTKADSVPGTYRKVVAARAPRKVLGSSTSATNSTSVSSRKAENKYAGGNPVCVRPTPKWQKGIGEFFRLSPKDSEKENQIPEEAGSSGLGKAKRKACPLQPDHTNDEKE
Chain of UniProt P41247 (P41247 whole entry, looked up): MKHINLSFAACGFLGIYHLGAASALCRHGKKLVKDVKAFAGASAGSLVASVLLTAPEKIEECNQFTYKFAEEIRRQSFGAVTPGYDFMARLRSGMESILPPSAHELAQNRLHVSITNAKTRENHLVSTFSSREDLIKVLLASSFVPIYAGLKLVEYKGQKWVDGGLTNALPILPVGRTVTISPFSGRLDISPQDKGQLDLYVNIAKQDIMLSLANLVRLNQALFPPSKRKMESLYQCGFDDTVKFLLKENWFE

Compound in one experiment: CS(=O)(=O)N1CCN(Cc2cc3nc(-c4cccc5[nH]ncc45)nc(N4CCOCC4)c3s2)CC1 [pictilisib]
Nature of the experiment: log2 fold change, soluble protein after heating vs DMSO (PISA); higher = thermal stabilisation; K562 lysate, 10 uM; active = over 0.2 and 3.5 SD of the protein, either way, in both replicates (recomputed). The gist of the method: (§1)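 A 30 min treatment with 10 μM compound was applied to crude K562 extract at 1 mg/mL protein in PBS pH 7.4 with 1 mM MgCl2. Heating for 3 min spanned 48°C-58°C, after which aliquots were pooled, adjusted to 0.5% NP-40 at 4°C and spun at 21,000xg for 90 min. TMTpro 16plex LC-MS/MS of the supernatant, with channel sums equalised, gave values recorded as log-two fold change in thermal stability against solvent controls, from duplicates.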
With PPP2R5C isoform 2 (UniProt Q13362), the log2 fold change was 0.151 (inactive).

In the case of PIP5K1A (UniProt Q99755), the log2 fold change is 0.07 (inactive). On the same count and under the same terms, the figure for PRIMPOL (UniProt Q96LW4) is 0.02 (inactive); for PCLAF (UniProt Q15004) it is 0.015 (inactive); for PTK2B (UniProt Q14289) it is -0.043 (inactive). The same measure, in the same setting: the figure for PPIC (UniProt P45877) is -0.003 (inactive); for PFN1 (UniProt I3L3D5) it is -0.062 (inactive). On to PHC1 (UniProt P78364), for which the log2 fold change is -0.025 (inactive). The same measure, in the same setting: the same measure for PPP1R12B isoform 6 (UniProt O60237): 0.017 (inactive); for PIM1 isoform 2 (UniProt P11309): 0.084 (inactive). The same measure, in the same setting: the figure for PPP2R3C (UniProt Q969Q6) is -0.029 (inactive); for PTMA isoform 2 (UniProt P06454) it is -0.053 (inactive); for PRKD3 (UniProt O94806) it is 0.019 (inactive). Same read-out and setting: the figure for PMS1 (UniProt P54277) is -0.028 (inactive); for PYGO2 (UniProt Q9BRQ0) it is -0.038 (inactive); for PPP1R14C (UniProt Q8TAE6) it is -0.025 (inactive). PUF60 isoform 2 (UniProt Q9UHX1): the log2 fold change is -0.003 (inactive).

As for PIK3CD (UniProt O00329), the log2 fold change is 0.142 (inactive). The same measure, in the same setting: the figure for PTK2 isoform 2 (UniProt Q05397) is 0.067 (inactive). On the same count and under the same terms, the figure for PHF14 (UniProt O94880) is -0.049 (inactive); for PCBP2 (UniProt F8W0G4) it is 0.087 (inactive). Still for that read-out and setting: the figure for PLXND1 (UniProt Q9Y4D7) is 0.018 (inactive); for POM121C (UniProt A8CG34) it is 0.19 (inactive). For the target PPME1 (UniProt Q9Y570), the log2 fold change was 0.038 (inactive). In the case of PHGDH, A0A286YFE1, the log2 fold change is 0.114 (inactive).

Compound in another experiment: C[C@@H](Oc1cc(-c2cnn(C3CCNCC3)c2)cnc1N)c1c(Cl)ccc(F)c1Cl [crizotinib]
The description is as above. In short, it runs like this: as §1
As for PIAS2 (UniProt O75928), the log2 fold change was -0.045 (inactive).

Regarding PPP2R5C isoform 2 (UniProt Q13362), the log2 fold change was 0.234 (inactive). Regarding PIP5K1A (UniProt Q99755), the log2 fold change was -0.168 (inactive).

PRIMPOL (UniProt Q96LW4): the log2 fold change was -0.097 (inactive).

With PCLAF (UniProt Q15004), the log2 fold change was 0.024 (inactive). The same measure, in the same setting: the figure for PPIC (UniProt P45877) is -0.131 (inactive); for PHC1 (UniProt P78364) it is 0.063 (inactive); for PDE4DIP (UniProt E9PS60) it is -0.034 (inactive).

On to PPP1R12B isoform 6 (UniProt O60237), for which the log2 fold change is -0.347 (inactive). Same read-out and setting: the same measure for PIM1 isoform 2 (UniProt P11309): -0.107 (inactive). Take PRKD3 (UniProt O94806): the log2 fold change is -0.199 (inactive). Same read-out and setting: the figure for PMS1 (UniProt P54277) is -0.004 (inactive). Still for that read-out and setting: the figure for PCBP2 (UniProt F8VRH0) is 0.023 (inactive); for PYGO2 (UniProt Q9BRQ0) it is 0.067 (inactive).

Regarding NA (UniProt Q4G0T1), the log2 fold change was 0.023 (inactive). Same read-out and setting: the same measure for PDIA4, A0A499FI48: -0.063 (inactive). Same read-out and setting: the figure for PUF60 isoform 2 (UniProt Q9UHX1) is 0.005 (inactive).

Consider PNPLA4 (UniProt P41247), for which the log2 fold change was -0.098 (inactive).

Turning to PIK3CD (UniProt O00329), the log2 fold change is -0.037 (inactive). Still for that read-out and setting: the figure for PFN3 (UniProt P60673) is -0.046 (inactive); for PLXND1 (UniProt Q9Y4D7) it is 0.067 (inactive); for PIK3CG (UniProt P48736) it is -0.128 (inactive). On the same count and under the same terms, the figure for PHKG1 isoform 2 (UniProt Q16816) is 0.305 (inactive).

PHOSPHO2 (UniProt C9JD35): the log2 fold change is 0.02 (inactive).
